Assay results: PubChem BioAssay AID1159580 (chemical genetic matrix, 2015)
About 2,000 (36%) of roughly 5,500 compounds were called active. Roughly 18% stayed inconclusive and do not appear here. Rule as the data show it: active = normalized growth mostly below about 0.91 (no sharp cut-off); inconclusive = no clear call, values can overlap the other calls; inactive = mostly above about 0.92. The list shows a part of the results.

Test: chemical genetic growth profiling, strain panel (AID 1159580);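 also: tested at 20 µM; growth read once vehicle control cultures reached saturation at 30 °C; 1 = growth at the plate median or of vehicle wells; lower values mean less growth of the strain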
Settings: S. cerevisiae deletion strains, growth OD
[1] = locus YDL101C, strain DUN1, active compounds read low
[2] = locus YHR030C, strain SLT2, active compounds read low

Measured: normalized growth

COc1ccc(/C(C#N)=C/c2ccc(OC)c(OC)c2)cc1
inactive: locus YAL013W, strain DEP1, active compounds read low 0.953 | locus YBR229C, strain ROT2, active compounds read low 0.98 | [1] 0.985 | locus YDL134C, strain PPH21, active compounds read low 0.949 | locus YDR150W, strain NUM1, active compounds read low 0.951 | locus YEL061C, strain CIN8, active compounds read low 0.961 | locus YGR078C, strain PAC10, active compounds read low 0.968 | locus YGR229C, strain SMI1, active compounds read low 0.972 | locus YHR087W, strain rtc3, active compounds read low 0.962 | locus YJL187C, strain SWE1, active compounds read low 1 | locus YJR043C, strain POL32, active compounds read low 0.964 | locus YJR075W, strain HOC1, active compounds read low 0.95 | locus YLR058C, strain SHM2 (second series), active compounds read low 0.998 | locus YML094W, strain GIM5, active compounds read low 0.933 | locus YMR219W, strain ESC1, active compounds read low 0.998 | locus YMR263W, strain SAP30, active compounds read low 0.953 | locus YNL153C, strain GIM3, active compounds read low 0.969 | locus YNL298W, strain CLA4 (second series), active compounds read low 0.936 | locus YNL322C, strain KRE1, active compounds read low 0.994 | locus YNR030W, strain Alg12, active compounds read low 0.925 | locus YPL055C, strain LGE1, active compounds read low 0.9 | locus YPL241C, strain CIN2, active compounds read low 0.933 | locus YPR135W, strain CTF4, active compounds read low 0.698
active: [2] 0.548 | locus YLR039C, strain RIC1, active compounds read low 0.717 | locus YLR085C, strain ARP6, active compounds read low 0.768 | locus YLR262C, strain YPT6, active compounds read low 0.741

N#C/C(=C\C=C\c1ccccc1)c1nc2ccccc2[nH]1
inactive: locus YAR019C, strain CDC15, active compounds read low 0.958 | locus YBL105C, strain PKC1, active compounds read low 0.969 | locus YBR135W, strain CKS1, active compounds read low 0.944 | locus YBR136W, strain MEC1, active compounds read low 0.962 | locus YBR160W, strain CDC28, active compounds read low 0.962 | locus YDL017W, strain CDC7, active compounds read low 0.961 | locus YDL028C, strain MPS1, active compounds read low 0.962 | [1] 0.973 | locus YDL108W, strain KIN28, active compounds read low 0.968 | locus YDL132W, strain cdc53, active compounds read low 0.964 | locus YDL214C, strain PRR2, active compounds read low 0.864 | locus YDR052C, strain DBF4, active compounds read low 0.966 | locus YDR054C, strain cdc34, active compounds read low 0.955 | locus YDR226W, strain ADK1, active compounds read low 0.962 | locus YDR477W, strain SNF1, active compounds read low 0.823 | locus YER123W, strain YCK3, active compounds read low 0.878 | locus YER133W, strain GLC7, active compounds read low 0.834 | locus YFL009W, strain cdc4, active compounds read low 0.964 | locus YFL029C, strain CAK1, active compounds read low 0.958 | locus YFR003C, strain YPI1, active compounds read low 0.976 | locus YFR019W, strain FAB1, active compounds read low 0.966 | locus YFR028C, strain CDC14, active compounds read low 0.956 | locus YGR040W, strain KSS1, active compounds read low 0.83 | locus YGR052W, strain FMP48, active compounds read low 0.916 | locus YGR092W, strain DBF2, active compounds read low 0.829 | locus YHR079C, strain IRE1, active compounds read low 0.848 | locus YHR082C, strain KSP1, active compounds read low 0.819 | locus YHR205W, strain SCH9, active compounds read low 0.818 | locus YIL147C, strain SLN1, active compounds read low 0.967 | locus YJL095W, strain BCK1, active compounds read low 0.729 | locus YJL128C, strain PBS2, active compounds read low 0.957 | locus YJL157C, strain FAR1, active compounds read low 0.886 | locus YJR016C, strain ILV3, active compounds read low 0.958 | locus YJR066W, strain TOR1 (second series), active compounds read low 0.871 | locus YJR066W, strain TOR1, active compounds read low 0.791 | locus YKL048C, strain ELM1, active compounds read low 0.904 | locus YKL067W, strain YNK1, active compounds read low 0.898 | locus YKL101W, strain HSL1, active compounds read low 0.882 | locus YKL193C, strain SDS22, active compounds read low 0.95 | locus YKL203C, strain TOR2, active compounds read low 0.878 | locus YLR133W, strain CKI1, active compounds read low 0.891 | locus YLR403W, strain SFP1, active compounds read low 0.86 | locus YML070W, strain DAK1, active compounds read low 0.864 | locus YMR001C, strain CDC5, active compounds read low 0.956 | locus YMR205C, strain PFK2 (second series), active compounds read low 0.901 | locus YMR277W, strain FCP1, active compounds read low 0.955 | locus YNL006W, strain LST8, active compounds read low 0.96 | locus YNL020C, strain ARK1, active compounds read low 0.896 | locus YNL161W, strain CBK1, active compounds read low 0.956 | locus YNL183C, strain NPR1, active compounds read low 0.793 | locus YNL207W, strain RIO2, active compounds read low 0.946 | locus YNL222W, strain SSU72, active compounds read low 0.957 | locus YNL307C, strain MCK1 (second series), active compounds read low 0.866 | locus YOL078W, strain AVO1, active compounds read low 0.954 | locus YOL136C, strain PFK27, active compounds read low 0.885 | locus YOR061W, strain CKA2, active compounds read low 0.908 | locus YOR119C, strain RIO1, active compounds read low 0.875 | locus YOR231W, strain MKK1, active compounds read low 0.828 | locus YOR329C, strain SCD5, active compounds read low 0.976 | locus YPL031C, strain PHO85, active compounds read low 0.824 | locus YPL153C, strain RAD53, active compounds read low 0.855 | locus YPL204W, strain HRR25, active compounds read low 0.827 | locus YPL209C, strain IPL1, active compounds read low 0.963 | locus YPR025C, strain CCL1, active compounds read low 0.952 | locus YPR106W, strain ISR1, active compounds read low 0.965 | locus YPR111W, strain DBF20, active compounds read low 0.944 | strain NNK1, active compounds read low 0.942 | strain TSCII, active compounds read low 0.952
active: [2] 0.673 | locus YLR113W, strain HOG1, active compounds read low 0.658 | locus YPL256C, strain CLN2, active compounds read low 0.767
